This is an account of results in PubChem BioAssay (NCATS).

Inconclusive results are not listed. Unmarked numbers belong to inactive results. The source made the active and inactive calls.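 The calls were made as follows, unless noted: active = compounds whose dose-response curve shows a full or clear partial loss of cell viability, called from curve shape rather than a numeric limit; inconclusive = weak partial curves or an effect only at the top dose; inactive = no dose-dependent loss of viability.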
Potency is read from the fitted curve at half-maximal effect.

The nature of one assay: Cell Viability - Jurkat (AID 426;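 active = dose-dependent loss of cell ATP signal giving a full or clear fitted curve, ranked by lower potency value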;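 also: cells exposed to compound for 40 hours at 37 °C before ATP read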). The following applies: qHTS. The method in brief:
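Luminescent ATP read-out (CellTiter-Glo, 20 min at room temperature) after 40 hr compound exposure at 37 °C of Jurkat E6-1 cells, 5000/well. Decreased ATP taken as cytotoxicity; AC50 from standard Hill equation.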
In general terms: qHTS replaces the single test concentration by a dilution series.
As for `Cc1cc2nc3c(=O)[nH]c(=O)nc-3n(C[C@H](O)[C@H](O)[C@H](O)CO)c2cc1C`, the Potency was more than 92 µM.

In the case of `Cc1c(O)cccc1C(=O)N[C@@H](CSc1ccccc1)[C@H](O)CN1C[C@H]2CCCC[C@H]2C[C@H]1C(=O)NC(C)(C)C`, the Potency is 31.8 µM (active).

For the molecule `COc1ccccc1O`, the Potency was more than 92 µM.

With `NCCNCCNCCNCCN`, the Potency was more than 92 µM.

Take `NCCNCCNCCN`: the Potency is more than 92 µM.

Consider `O=C1O[C@H]([C@@H](O)CO)C(O)=C1O`, for which the Potency is more than 92 µM.

Take `Cc1cc(CC(=O)O)n(C)c1C(=O)c1ccc(Cl)cc1`: the Potency is more than 92 µM.

Take `CCCCCCCCCCCCOS(=O)(=O)O`: the Potency is more than 92 µM.

With `CC1(C)[C@@H]2CC[C@@]1(C)C(=O)C2`, the Potency is more than 92 µM.

Regarding `Nc1ccc(S(=O)(=O)Nc2nccs2)cc1`, the Potency is more than 92 µM.

Take `NC(=O)c1ncn([C@@H]2O[C@H](CO)[C@@H](O)[C@H]2O)n1`: the Potency is more than 92 µM.

On to `CCCCOC(=O)c1ccc(O)cc1`, for which the Potency is more than 92 µM.

For `CC12CCC(CC1)C(C)(C)O2`, the Potency was more than 92 µM.

For `[Cl][In]([Cl])[Cl]`, the Potency was more than 92 µM.

In the case of `C[C@]12C[C@H](O)[C@H]3[C@@H](CCC4=CC(=O)CC[C@@]43C)[C@@H]1CC[C@@H]2C(=O)CO`, the Potency was more than 92 µM.

As for `O=C1c2c(O)cccc2Cc2cccc(O)c21`, the Potency is more than 92 µM.

A short description of a further assay: Cell Viability - Hek293 (AID 427).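 Also: cells exposed to compound for 40 hours at 37 °C before reading.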 The following applies: qHTS. The method in brief:
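qHTS, human embryonic kidney (adenovirus-transformed) cells; 40 hr cpd, 37 °C; CellTiter-Glo ATP luminescence. Norm: DMSO = 0, 100 uM tamoxifen = 100% inhibition. Hill-fit AC50.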
On to `Cc1cc2nc3c(=O)[nH]c(=O)nc-3n(C[C@H](O)[C@H](O)[C@H](O)CO)c2cc1C`, for which the Potency is more than 92 µM.

For `Oc1cccc(O)c1`, the Potency was more than 92 µM.

Consider `Cc1c(O)cccc1C(=O)N[C@@H](CSc1ccccc1)[C@H](O)CN1C[C@H]2CCCC[C@H]2C[C@H]1C(=O)NC(C)(C)C`, for which the Potency is 24.4 µM (active).

As for `COc1ccccc1O`, the Potency is more than 92 µM.

Regarding `NCCNCCNCCNCCN`, the Potency was more than 92 µM.

Consider `NCCNCCNCCN`, for which the Potency was more than 92 µM.

For `O=C1O[C@H]([C@@H](O)CO)C(O)=C1O`, the Potency was more than 92 µM.

As to `Cc1cc(CC(=O)O)n(C)c1C(=O)c1ccc(Cl)cc1`, the Potency was more than 92 µM.

As for `CCCCCCCCCCCCOS(=O)(=O)O`, the Potency was more than 92 µM.

Consider `CC1(C)[C@@H]2CC[C@@]1(C)C(=O)C2`, for which the Potency was more than 92 µM.

As for `Nc1ccc(S(=O)(=O)Nc2nccs2)cc1`, the Potency was more than 92 µM.

In the case of `CCCCOC(=O)c1ccc(O)cc1`, the Potency was more than 92 µM.

On to `CC12CCC(CC1)C(C)(C)O2`, for which the Potency was more than 92 µM.

`[Cl][In]([Cl])[Cl]`: the Potency was more than 92 µM.

As for `C[C@]12C[C@H](O)[C@H]3[C@@H](CCC4=CC(=O)CC[C@@]43C)[C@@H]1CC[C@@H]2C(=O)CO`, the Potency was more than 92 µM.

For `O=C1c2c(O)cccc2Cc2cccc(O)c21`, the Potency is more than 92 µM.

Turning to `COC(=O)C1=C(C)NC(C)=C(C(=O)OC)C1c1ccccc1[N+](=O)[O-]`, the Potency is more than 92 µM.
